Screening results (PubChem BioAssay)
The full list was thinned out, with hits kept by preference.
JMJD2E inh = inhibitors of human JMJD2E histone demethylase. JMJD2E catalytic domain, FDH-coupled NADH fluorescence (FDH is formaldehyde dehydrogenase). Potency, µM (doses to about 57.1 µM), inactives show top-dose activity change, negative = inhibition, actives largely listed as inhibitors. hit rate 1.6% among 230,000; active means well fitted inhibition curve with a large enough effect, not every such curve was filed as active; inconclusive means small, poorly fitted or top-dose-only effect, or another doubt; inactive means no such curve, though single readings can be large or run the other way;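 further: potency means the concentration at half of the fitted maximal effect; 0% = wells with enzyme and -100% = buffer wells without enzyme; nearly all actives have a fitted effect of over 50% in size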
Target sequence (B2RXH2 1-337 limits assumed): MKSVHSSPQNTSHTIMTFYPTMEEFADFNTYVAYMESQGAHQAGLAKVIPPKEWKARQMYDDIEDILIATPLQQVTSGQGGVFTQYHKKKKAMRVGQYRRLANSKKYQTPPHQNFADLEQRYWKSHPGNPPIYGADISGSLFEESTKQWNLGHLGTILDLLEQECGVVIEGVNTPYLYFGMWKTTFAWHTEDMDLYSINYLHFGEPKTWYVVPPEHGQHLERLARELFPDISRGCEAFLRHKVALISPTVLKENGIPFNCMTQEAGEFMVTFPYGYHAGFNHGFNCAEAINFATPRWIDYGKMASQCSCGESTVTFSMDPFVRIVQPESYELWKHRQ
Six1-Eya2 inh = Six1/Eya2 interaction inhibition | AID 651725 | hit rate 0.56% among 360,000 | AlphaScreen GST-Six1/His-Eya2 binding, biochemical; stronger effect = lower value | activity change, % (no concentration beside the values); in the data active means activity change below about -65%; inconclusive means mostly about -30% to -63%
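Homogeneous AlphaScreen proximity assay pairing GST-Six1 with His-tagged Eya2 (added as 5X mix: 250 nM and 500 nM) in 50 mM Tris pH 8.0, 300 mM NaCl, 1 mM TCEP. Glutathione donor and nickel acceptor beads; 1 h, 37 °C, dark.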
Apoferritin bind = candidate novel general anesthetic via apoferritin binding; Potency, µM (top dose mostly 77.5 µM), for inactives: at the top dose activity change, negative = displacement, hits mostly inhibitors; apoferritin/1-aminoanthracene competitive binding, fluorescence; AID 485281; hit rate 0.074% among 350,000; further: potency means the concentration at half of the fitted maximal effect; nearly all actives have a fitted effect of over 20% in size
Target sequence (P02791 2-175 limits assumed): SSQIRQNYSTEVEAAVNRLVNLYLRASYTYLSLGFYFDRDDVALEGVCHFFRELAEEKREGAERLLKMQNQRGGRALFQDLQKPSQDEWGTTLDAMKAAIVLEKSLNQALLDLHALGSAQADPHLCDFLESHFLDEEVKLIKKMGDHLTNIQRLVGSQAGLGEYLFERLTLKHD
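10 uM apoferritin + 50% sat. 1-AMA, PBS; cpd 10 min RT; Ex380/Em535 endpoint; normalized to free probe vs complex; 4-param Hill fit; propofol titration as pos. ctrl.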
CtBP-E1A inh = CtBP/E1A binding inhibition; AlphaScreen GST-E1A/His-CtBP binding, 1536-well; stronger effect = lower value; activity change, % (test concentration not listed); hit rate 0.49% among 340,000; AID 651724; in the data active means activity change below about -65%; inconclusive means mostly about -30% to -63%
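Steps: dispense buffer (Tris pH 8.0, NaCl 300 mM, TCEP 1 mM, BSA, Tween 20); add 5X protein mix (GST-E1A, His-CtBP, 125 nM each); pin 23 nL compound; 2 h at 37 °C, dark; add 5X beads (50 ug/mL); 1 h; read.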
GALK inh = galactokinase (human) inhibition | P51570 | Purified GALK, Kinase-Glo residual ATP luminescence | Potency, µM (series often up to 57.5 µM), without a hit: at the top dose activity change, negative = inhibition, usual class: inhibitors | hit rate 0.007% among 270,000 | AID 1868; further: potency means the concentration at half of the fitted maximal effect
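5 nM enzyme, 35 uM ATP, 100 uM galactose, 20 mM HEPES pH8.0, 5 mM MgCl2; 1 h RT; residual ATP by Kinase-Glo Plus luminescence, qHTS format.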
Eya2 inh = Eya2 (human) phosphatase inhibition; O00167; Potency, µM (titrated, usually from 76.9 µM), for inactives: at the top dose activity, negative = inhibition, most hits filed as inhibitors; hit rate 0.006% among 330,000; recombinant Eya2, OMFP fluorescence dephosphorylation (OMFP is methylfluorescein phosphate); further: potency means the concentration at half of the fitted maximal effect
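Eya2 (0.2 uM) preincubated 10 min at ambient with compound, then OMFP substrate added at 50 uM; 10 min reaction in 50 mM HEPES pH 7.5, 50 mM NaCl, 5 uM MgCl2, 0.05% BSA, 1 mM DTT. Fluorescence read at Ex 485/Em 525 nm.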
* = called active by the depositor; ? = inconclusive; . = no result given; [ ] = remark or other dose. Unless noted, the call rests on the fitted dose curve; in most records, active means well fitted curve in the direction sought with a large enough effect; inconclusive means small, poorly fitted or top-dose-only effect, or another doubt; inactive means no such curve, though single readings can be large; an effect the other way counts as inactive or inconclusive. Unless noted, on the % scale 0 is the no-effect control and ±100 the full control effect.

SMILES | JMJD2E inh | Six1-Eya2 inh | Apoferritin bind | CtBP-E1A inh | GALK inh | Eya2 inh
COc1ccc(-c2oc3ncn4nc(COc5ccc(Cl)cc5)nc4c3c2-c2ccc(OC)cc2)cc1 | . | . | 0% | . | . | .
CC1=CC(C)(C)Nc2ccc(OC(=O)CN3C(=O)c4cccc5cccc(c45)C3=O)cc21 | 13µM* | -17 | -24% | -27 | 1% | -6%
O=C(N/N=C1/C[C@@H](O)[C@@H](O)[C@@H]2[C@@H]3C(=O)N(Cc4ccc5c(c4)OCO5)C(=O)[C@H]3CC[C@H]12)OCc1ccccc1 | . | . | -9%[15.3 µM] | . | . | .
O=[N+]([O-])c1ccc(NN=Cc2ccccc2O)nc1 | . | -78* | . | -79* | . | .
Cc1ccc2nc(-c3ccncc3)c(Nc3ccccc3C)n2c1 | . | . | -1% | . | . | .
O=c1ccc2ccc(O)c(O)c2o1 | 7.1µM* | . | . | . | . | -1%
O=C(Cn1cc(C(F)(F)F)ccc1=O)N/N=C/c1ccccc1O | 10µM* | ? | -14% | -91* | 3% | 7%
O=C(CSc1nc2ccccc2n1CCc1ccccc1)N1CCOCC1 | 1% | 0 | -9% | 3 | 2% | -16%
COC(=O)c1cc(=O)c(O)c2c(O)c(O)ccc2c1 | 8.9µM* | . | -17% | . | . | .
CCc1nnc(SCC(=O)N2CCCc3ccccc32)nc1CC | -3% | -2 | 7% | 5 | 1% | 4%
Cc1cc(C)cc(C(=O)N2CCCCCC2)c1 | 6% | 4 | 13µM* | 7 | 2% | 0%
CC(=C/c1ccccc1)/C=N/NC(=O)c1cnccn1 | -6% | 4 | 26% | -1 | 2% | 11%
Oc1ccc(CN2CCN(c3ccccc3)CC2)c2cccnc12 | 18µM* | -74* | -7% | -75* | -5% | -20%
COc1ccc(/C=N/NC(=O)CSCC(=O)Nc2ccccc2)cc1 | -6% | -4 | -6% | -5 | 7% | ?
Cc1cc(C(=O)N/N=C/c2cc([N+](=O)[O-])ccc2O)c2ccccc2n1 | 28µM* | -92* | -11% | 19 | 1% | -2%
COc1ccc(S(=O)(=O)c2c(O)c3ccc(C(=O)Nc4cccc(F)c4)cc3[nH]c2=O)cc1 | . | -66* | -2% | . | -2% | -2%
CCOC(=O)c1cnc2c(OC)cccc2c1N1CCN(c2ccccc2F)CC1 | . | . | 8.9µM* | . | . | .
COc1ccc(C)cc1NC(c1nnc(-c2ccccc2)o1)c1ccc(F)cc1Cl (stereo not given) | . | . | -4% | . | . | .
COc1ccc(-c2nc(-c3cccs3)c(-c3cccs3)[nH]2)cc1OC | ? | ? | -15% | -73* | -3% | -1%
NC(=S)c1ccc[n+]([C@@H]2O[C@@H](COP(=O)([O-])OP(=O)(O)OC[C@H]3O[C@@H](n4cnc5c(N)ncnc54)[C@H](OP(=O)(O)O)[C@@H]3O)C(O)C2O)c1 (stereo not given in full) | . | . | . | . | . | 4%
CC(C)c1cccc2nc3c(c([Si](C)(C)C)c12)Cn1c-3cccc1=O | ? | . | 167% | . | . | .
CCOc1ccc(C(=O)c2ccc(O)c(O)c2O)cc1 | 14µM* | . | -8% | . | . | .
Cc1nnc2sc(SCc3ccc(Br)cc3)nn2c1=O | 0% | 1 | -5% | 2 | 0% | 10%
CN(Cc1ccccc1)S(=O)(=O)c1ccc(NC(=O)c2cc(=O)c3ccccc3o2)cc1 | . | . | -19% | . | . | .
O=[N+]([O-])c1cc(Cc2ccccc2)cc(C=Nc2ccc(N3CCOCC3)cc2)c1O | 16µM* | -15 | -5% | 0 | -1% | 0%
SMILES | JMJD2E inh | Six1-Eya2 inh | Apoferritin bind | CtBP-E1A inh | GALK inh | Eya2 inh
N[C@@H](Cc1cc(I)c(Oc2ccc(O)cc2)c(I)c1)C(=O)O | . | . | 3% | . | . | .
COC(=O)[C@@]1(Cc2ccc(F)cc2)[C@@H]2C(=CC(=O)[C@H]2CC(=O)C(=O)N(C)C)CN1C(=O)c1ccccc1 | -1% | . | -10% | . | . | .
O=C(CCC(=O)c1cccs1)OCC(=O)c1ccc(Cl)s1 | -4% | 14 | 28µM* | 10 | 5% | -8%
CCOc1ccc(C(=O)Nc2ccc3nc(SCC(=O)N4CCc5ccccc54)sc3c2)cc1 | . | . | -8% | . | . | .
Cc1cccc(N2CSC3=C(C#N)C(c4ccc(C)o4)CC(=O)N3C2)c1 (stereo not given) | 28µM* | . | ? | . | -13% | 15%
COC(=O)CSCc1nc(-c2ccc(C(=O)OC)cc2)oc1C | . | . | 0% | . | . | .
c1ccc(-c2cccc(-c3ccccn3)n2)nc1 | ? | -91* | -1% | -101* | 0% | -17%
NC(=O)CSc1nnc(-c2ccc(O)cc2)n1Cc1ccco1 | -12% | -87* | 6% | -90* | -3% | -5%
